Test [1] in a line: Human pregnane X receptor (PXR) small molecule agonists, qHTS cell viability counter screen (AID 1346977). Note: nearly all actives have a fitted effect of over 50% in size. Note: potency is the fitted concentration of half-maximal effect. The essentials: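 HepG2 cells stably carrying the PXR-Luc reporter are cultured with 5% charcoal-stripped FBS and treated with compounds for 24hr. CellTiter-Fluor is added at 23hr and fluorescence is read after 1hr.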
The nature of test [2]: Caspase-3/7 induction in HepG2 cells by small molecules, qHTS assay (AID 1346978). Note: nearly all actives have a fitted effect of over 15% in size. Note: potency is the fitted concentration of half-maximal effect. The essentials:
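Wild-type HepG2 cells, 2,000/well, settled 5 hr at 37 C and 5% CO2, then compound-treated for 17 hr; caspase-3/7 activity read by luminescent Caspase-Glo 3/7 after 30 min at room temperature.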
Background: Quantitative high-throughput screening tests each substance at several concentrations.

The nature of test [3]: Caspase-3/7 induction in CHO-K1 cells by small molecules, qHTS assay (AID 1346980). Note: nearly all actives have a fitted effect of over 15% in size. The procedure, abridged:
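Wild-type CHO-K1 cells exposed to compounds for 17hr at 37 C, 5% CO2. Caspase-3/7 activity then measured by Caspase-Glo 3/7 luminescence after 30min at room temperature.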

The nature of test [4]: Caspase-3/7 induction in HepG2 cells by small molecules, qHTS cell viability counter screen (AID 1346981). Note: nearly all actives have a fitted effect of over 30% in size. Note: potency is the fitted concentration of half-maximal effect. The procedure, abridged:
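Wild-type HepG2 cells (2,000/well) were allowed to settle for 5 hr at 37 C, 5% CO2, then dosed with compounds in DMSO by pin transfer. After 16 hr at 37 C, CellTiter-Fluor was added and fluorescence read 1 hr later.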

In test [5] the target is Nuclear receptor subfamily 1 group I member 2 (Homo sapiens) (UniProt O75469). Put plainly: Human pregnane X receptor (PXR) small molecule agonists, qHTS assay (AID 1346982). Note: nearly all actives have a fitted effect of over 35% in size. Note: potency is the fitted concentration of half-maximal effect. The procedure, abridged:
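PXR-Luc HepG2 cells (CYP3A4 promoter-driven luciferase) were seeded in medium with 5% charcoal-stripped FBS, left 5 hr at 37 C, then exposed to compounds in DMSO for 24 hr. Luminescence was read after ONE-Glo addition.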

In test [6] the target is Nuclear receptor subfamily 1 group I member 2 (Rattus norvegicus) (UniProt Q9R1A7). As to the kind of experiment: Rat pregnane X receptor (rPXR) activation by small molecules, qHTS assay (AID 1346983). Note: nearly all actives have a fitted effect of over 20% in size. Particulars: rPXR luciferase reporter cells, One-Glo luminescence, 24 h; max activation: stronger effect = higher value. The procedure, abridged:
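Cell-based rPXR activation assay: rPXR cells, 2,000 per well, rested 5hr at 37 C, then exposed to compounds in DMSO for 24 hr at 37 C. Luciferase activity read by One-Glo luminescence after 30 min at room temperature.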

For test [7], the target named is Nuclear receptor subfamily 1 group I member 2 (Homo sapiens) (UniProt O75469). As to the kind of experiment: Human pregnane X receptor (PXR) activation by small molecules, qHTS assay (AID 1346985). Note: nearly all actives have a fitted effect of over 40% in size. The essentials: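 DPX-2 cells (HepG2 co-transfected with a PXR response element and a CYP3A4-promoter luciferase construct) were seeded at 2,000 per well, rested 5 hr at 37C, then exposed to DMSO-dissolved compounds for 24 hr. Activation was read as luciferase luminescence.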

For test [8], the target named is Cytochrome P450 2D6 (Homo sapiens) (UniProt P10635). Put plainly: Cytochrome P450 Family 2 Subfamily D Member 6 (CYP2D6) small molecule antagonists: luciferase reporter qHTS assay (AID 1671196). Note: nearly all actives have a fitted effect of over 50% in size. Note: potency is the fitted concentration of half-maximal effect. The procedure, abridged: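 CYP2D6 enzyme–substrate mix was held with compound for 10 min at room temperature, then NADPH regeneration solution was added and the reaction ran 1 h at room temperature. Luciferin product was detected by luminescence after 20 min with detection reagent.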
A general note: In a reporter assay the amount or activity of a reporter protein is the signal.

Test [9] concerns the target Cytochrome P450 2C19 (Homo sapiens) (UniProt P33261). Put plainly: Cytochrome P450 Family 2 Subfamily C Member 19 (CYP2C19) small molecule antagonists: luciferase reporter qHTS assay (AID 1671197). Note: nearly all actives have a fitted effect of over 65% in size. Note: potency is the fitted concentration of half-maximal effect. The procedure, abridged: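 Enzyme-substrate mix with proluciferin substrate (P450-Glo CYP2C19 system) preincubated with compounds 10 min at room temperature; NADPH regeneration solution added, 37C for 1 h; detection reagent stops reaction, luminescence read after 20 min. Ketoconazole positive control.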

In test [10] the target is Cytochrome P450 2C9 (Homo sapiens) (UniProt P11712). Put plainly: Cytochrome P450 Family 2 Subfamily C Member 9 (CYP2C9) small molecule antagonists: luciferase reporter qHTS assay (AID 1671198). Note: nearly all actives have a fitted effect of over 50% in size. Note: potency is the fitted concentration of half-maximal effect. The procedure, abridged:
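P450-Glo proluciferin substrate with CYP2C9 enzyme; 10 min RT preincubation, then NADPH regeneration 1 h at 37C; luciferin detection reagent 20 min RT, luminescence in relative luminescence units.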

Test [11] has as its target Cytochrome P450 1A2 (Homo sapiens) (UniProt P05177). Put plainly: Cytochrome P450 Family 1 Subfamily A Member 2 (CYP1A2) small molecule antagonists: luciferase reporter qHTS assay (AID 1671199). Note: nearly all actives have a fitted effect of over 50% in size. Note: potency is the fitted concentration of half-maximal effect. The procedure, abridged:
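Human CYP1A2 activity measured with a P450-Glo proluciferin substrate; compounds in DMSO preincubated 10 min at room temperature with enzyme-substrate mix, then NADPH regeneration system added for 1 h. Luciferin detection reagent, 20 min, luminescence read.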

Test [12] addresses Voltage-gated inwardly rectifying potassium channel KCNH2 (Homo sapiens) (UniProt Q12809). As to the kind of experiment: Human Ether-a-go-go-Related Gene (hERG) channel small molecule antagonists: fluorescence cell-based qHTS assay (AID 1671200). Note: nearly all actives have a fitted effect of over 50% in size. Note: potency is the fitted concentration of half-maximal effect. The essentials:
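First, 1000 cells per well are seeded and cultured overnight at 37 C. Next, FluxOR II dye is loaded for 1 h at room temperature, protected from light. After 10 more minutes, stimulus is added and fluorescence is read.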
Background: The hERG channel carries a current that helps repolarise heart muscle cells.

Test [13] addresses Cytochrome P450 3A4 (Homo sapiens) (UniProt P08684). As to the kind of experiment: Cytochrome P450 Family 3 Subfamily A Member 4 (CYP3A4) small molecule antagonists: luciferase reporter qHTS assay (AID 1671201). Note: nearly all actives have a fitted effect of over 50% in size. Note: potency is the fitted concentration of half-maximal effect. The essentials:
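Enzyme and proluciferin substrate are mixed with test chemicals for 10 min, then NADPH regeneration system drives turnover for 1 h at room temperature. A detection reagent halts the reaction; luminescence after 20 min gives relative activity.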

Test [14] is described as follows: Caspase-3/7 induction in CHO-K1 cells by small molecules, qHTS cell viability counter screen (AID 1346979). Note: nearly all actives have a fitted effect of over 35% in size. Note: potency is the fitted concentration of half-maximal effect. The procedure, abridged:
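Seeding: 1,500 CHO-K1 cells/well. Rest: 5hr, 37C. Treatment: compounds in DMSO, 16hr. Read: CellTiter-Fluor, 1hr, fluorescence.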

We go through 19 molecules from PubChem BioAssay (Tox21).

A number with no mark means an inactive call. Inconclusive results are not listed. The source made the active and inactive calls. Calls come from the whole dose curve; as a rule, active = well fitted curve in the direction sought with a large enough effect in the repeat runs; inconclusive = weak or mixed curves; inactive = no such curve, though single readings can be large; an effect the other way counts as inactive or inconclusive.
% is set by controls: 0 for no effect and ±100 for the full control effect.

Chain of Cytochrome P450 1A2 (Homo sapiens) (P05177 whole entry, looked up): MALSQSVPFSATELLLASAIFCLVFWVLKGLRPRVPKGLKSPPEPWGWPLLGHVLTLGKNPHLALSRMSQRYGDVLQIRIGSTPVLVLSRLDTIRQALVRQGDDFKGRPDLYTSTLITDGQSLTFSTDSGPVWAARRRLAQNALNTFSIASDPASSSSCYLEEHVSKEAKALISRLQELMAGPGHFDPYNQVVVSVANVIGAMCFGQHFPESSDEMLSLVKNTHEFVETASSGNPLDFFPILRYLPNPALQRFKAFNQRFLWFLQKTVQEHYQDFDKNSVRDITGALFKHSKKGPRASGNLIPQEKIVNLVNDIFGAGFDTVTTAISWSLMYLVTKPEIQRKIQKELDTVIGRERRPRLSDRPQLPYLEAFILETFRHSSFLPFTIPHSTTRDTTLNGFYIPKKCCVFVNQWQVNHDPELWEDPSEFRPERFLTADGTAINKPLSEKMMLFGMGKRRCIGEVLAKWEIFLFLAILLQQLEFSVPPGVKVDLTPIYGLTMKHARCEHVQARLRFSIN
Chain of Voltage-gated inwardly rectifying potassium channel KCNH2 (Homo sapiens) (Q12809 whole entry, looked up): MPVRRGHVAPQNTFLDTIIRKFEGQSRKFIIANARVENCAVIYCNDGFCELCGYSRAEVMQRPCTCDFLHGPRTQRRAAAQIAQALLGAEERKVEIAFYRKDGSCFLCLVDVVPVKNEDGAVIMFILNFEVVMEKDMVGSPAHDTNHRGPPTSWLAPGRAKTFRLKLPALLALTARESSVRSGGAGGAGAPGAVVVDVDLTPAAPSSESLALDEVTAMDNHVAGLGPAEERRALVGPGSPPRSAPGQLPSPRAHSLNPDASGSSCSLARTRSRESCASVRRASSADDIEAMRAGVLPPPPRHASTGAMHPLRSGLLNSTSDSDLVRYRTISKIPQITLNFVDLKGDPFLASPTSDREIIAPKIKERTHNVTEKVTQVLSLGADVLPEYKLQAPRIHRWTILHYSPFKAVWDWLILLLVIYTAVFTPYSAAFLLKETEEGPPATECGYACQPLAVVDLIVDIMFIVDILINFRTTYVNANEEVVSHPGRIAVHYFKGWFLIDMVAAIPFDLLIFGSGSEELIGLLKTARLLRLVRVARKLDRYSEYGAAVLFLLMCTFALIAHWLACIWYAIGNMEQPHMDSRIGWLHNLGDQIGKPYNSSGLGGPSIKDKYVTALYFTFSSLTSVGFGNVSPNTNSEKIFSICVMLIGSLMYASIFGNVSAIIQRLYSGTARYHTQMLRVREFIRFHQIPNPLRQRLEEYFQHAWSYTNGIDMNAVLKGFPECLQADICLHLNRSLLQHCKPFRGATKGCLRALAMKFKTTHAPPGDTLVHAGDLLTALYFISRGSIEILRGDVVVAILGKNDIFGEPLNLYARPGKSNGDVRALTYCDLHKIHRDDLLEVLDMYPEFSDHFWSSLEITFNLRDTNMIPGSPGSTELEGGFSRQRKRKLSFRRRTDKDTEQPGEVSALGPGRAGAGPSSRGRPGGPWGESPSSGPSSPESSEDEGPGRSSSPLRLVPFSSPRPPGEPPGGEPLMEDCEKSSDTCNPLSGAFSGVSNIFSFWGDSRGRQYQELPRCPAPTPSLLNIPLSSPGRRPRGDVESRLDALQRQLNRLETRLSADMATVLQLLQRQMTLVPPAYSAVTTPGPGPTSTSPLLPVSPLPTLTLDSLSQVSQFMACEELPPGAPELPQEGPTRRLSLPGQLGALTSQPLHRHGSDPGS
Chain of Cytochrome P450 2C19 (Homo sapiens) (P33261 whole entry, looked up): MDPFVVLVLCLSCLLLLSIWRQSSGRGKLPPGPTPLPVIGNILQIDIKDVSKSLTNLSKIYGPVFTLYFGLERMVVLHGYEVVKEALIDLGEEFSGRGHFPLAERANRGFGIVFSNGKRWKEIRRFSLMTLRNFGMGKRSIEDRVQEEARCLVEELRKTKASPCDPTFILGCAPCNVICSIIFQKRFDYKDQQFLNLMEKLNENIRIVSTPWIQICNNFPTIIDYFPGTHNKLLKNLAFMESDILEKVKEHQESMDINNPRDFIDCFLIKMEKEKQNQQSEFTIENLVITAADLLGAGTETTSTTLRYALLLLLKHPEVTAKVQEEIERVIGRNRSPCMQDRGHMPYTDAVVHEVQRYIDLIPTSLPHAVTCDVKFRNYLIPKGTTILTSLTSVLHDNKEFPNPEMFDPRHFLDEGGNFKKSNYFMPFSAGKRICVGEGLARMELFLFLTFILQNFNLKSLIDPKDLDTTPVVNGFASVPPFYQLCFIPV
Chain of Cytochrome P450 2C9 (Homo sapiens) (P11712 whole entry, looked up): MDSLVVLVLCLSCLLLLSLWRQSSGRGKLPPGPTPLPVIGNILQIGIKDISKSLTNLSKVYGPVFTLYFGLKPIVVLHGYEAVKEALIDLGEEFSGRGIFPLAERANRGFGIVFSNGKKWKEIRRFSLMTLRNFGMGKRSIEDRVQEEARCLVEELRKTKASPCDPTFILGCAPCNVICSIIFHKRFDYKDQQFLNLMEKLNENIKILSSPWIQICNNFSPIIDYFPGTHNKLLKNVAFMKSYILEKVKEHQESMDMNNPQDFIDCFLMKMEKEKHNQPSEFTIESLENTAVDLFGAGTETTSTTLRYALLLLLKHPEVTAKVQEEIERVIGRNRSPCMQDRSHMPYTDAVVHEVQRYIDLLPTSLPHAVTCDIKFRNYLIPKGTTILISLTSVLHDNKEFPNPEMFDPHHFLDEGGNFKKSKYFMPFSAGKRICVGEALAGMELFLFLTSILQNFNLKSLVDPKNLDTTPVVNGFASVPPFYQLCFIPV
Chain of Cytochrome P450 2D6 (Homo sapiens) (P10635 whole entry, looked up): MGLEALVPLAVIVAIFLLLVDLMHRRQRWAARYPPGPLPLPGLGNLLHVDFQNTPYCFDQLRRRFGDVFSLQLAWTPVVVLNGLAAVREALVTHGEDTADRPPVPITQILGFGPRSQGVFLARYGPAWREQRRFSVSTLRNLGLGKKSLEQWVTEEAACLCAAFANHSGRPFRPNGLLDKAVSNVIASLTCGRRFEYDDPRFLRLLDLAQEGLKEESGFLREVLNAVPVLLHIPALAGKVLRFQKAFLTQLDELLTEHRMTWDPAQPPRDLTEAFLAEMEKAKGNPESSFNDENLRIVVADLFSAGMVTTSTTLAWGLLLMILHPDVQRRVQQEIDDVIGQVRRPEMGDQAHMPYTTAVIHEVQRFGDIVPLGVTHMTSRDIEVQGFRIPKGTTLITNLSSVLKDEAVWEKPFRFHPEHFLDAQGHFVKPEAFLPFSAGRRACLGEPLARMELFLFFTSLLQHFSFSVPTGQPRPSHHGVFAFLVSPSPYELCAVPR
Chain of Cytochrome P450 3A4 (Homo sapiens) (P08684 whole entry, looked up): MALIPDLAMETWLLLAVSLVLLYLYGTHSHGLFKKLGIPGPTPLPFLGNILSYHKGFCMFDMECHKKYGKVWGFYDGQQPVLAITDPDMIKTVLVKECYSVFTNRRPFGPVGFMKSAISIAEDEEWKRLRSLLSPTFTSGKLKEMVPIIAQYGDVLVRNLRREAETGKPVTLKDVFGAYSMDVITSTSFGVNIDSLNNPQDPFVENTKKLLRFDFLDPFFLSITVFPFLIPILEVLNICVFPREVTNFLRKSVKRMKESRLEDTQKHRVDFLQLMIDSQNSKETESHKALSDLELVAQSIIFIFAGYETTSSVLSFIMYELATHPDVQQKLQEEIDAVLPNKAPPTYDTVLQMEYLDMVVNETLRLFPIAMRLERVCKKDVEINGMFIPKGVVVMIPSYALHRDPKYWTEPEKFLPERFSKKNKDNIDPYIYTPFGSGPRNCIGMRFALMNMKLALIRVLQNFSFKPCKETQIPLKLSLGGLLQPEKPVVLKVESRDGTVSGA
Chain of Nuclear receptor subfamily 1 group I member 2 (Homo sapiens) (O75469 whole entry, looked up): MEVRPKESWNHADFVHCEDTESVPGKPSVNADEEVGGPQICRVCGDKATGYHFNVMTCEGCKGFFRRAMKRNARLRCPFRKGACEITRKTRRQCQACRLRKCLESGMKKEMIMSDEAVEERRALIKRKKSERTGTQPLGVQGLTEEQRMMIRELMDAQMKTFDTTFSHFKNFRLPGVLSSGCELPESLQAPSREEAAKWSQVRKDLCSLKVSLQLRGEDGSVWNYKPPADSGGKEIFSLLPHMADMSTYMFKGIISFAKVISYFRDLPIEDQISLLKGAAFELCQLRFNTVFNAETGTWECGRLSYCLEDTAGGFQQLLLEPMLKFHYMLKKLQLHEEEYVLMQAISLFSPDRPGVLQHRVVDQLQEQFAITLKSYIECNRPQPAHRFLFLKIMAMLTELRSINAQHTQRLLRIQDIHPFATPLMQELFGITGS
Chain of Nuclear receptor subfamily 1 group I member 2 (Rattus norvegicus) (Q9R1A7 whole entry, looked up): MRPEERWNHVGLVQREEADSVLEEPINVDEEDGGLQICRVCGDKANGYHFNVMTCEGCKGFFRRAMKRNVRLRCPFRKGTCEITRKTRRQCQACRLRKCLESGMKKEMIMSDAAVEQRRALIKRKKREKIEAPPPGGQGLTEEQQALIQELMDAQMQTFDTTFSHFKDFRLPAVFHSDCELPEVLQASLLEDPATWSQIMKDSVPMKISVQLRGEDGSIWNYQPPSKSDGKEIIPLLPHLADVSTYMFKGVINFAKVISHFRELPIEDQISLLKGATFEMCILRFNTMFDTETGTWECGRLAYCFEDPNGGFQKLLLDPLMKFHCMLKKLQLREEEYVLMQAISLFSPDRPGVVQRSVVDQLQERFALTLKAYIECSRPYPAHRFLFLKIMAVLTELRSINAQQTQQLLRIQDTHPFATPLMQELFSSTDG

Consider `CC[C@@H](CO)NCCN[C@@H](CC)CO`, for which the Potency result in test [1], in test [2], in [4], in test [5], in test [7] and in test [8] was “inactive” each time. For the same molecule, the Potency result in [9], in test [10], in test [11] and in test [12] was “inactive” each time. For the same molecule, the molecule was called inactive in test [3]. Moreover, in test [6], the max activation was 2.2%.

For `C=CC(=O)NC(C)C`, the Potency result in test [1], in [2], in test [4], in [8], in test [9] and in test [10] was “inactive” throughout. The Potency entry in test [12] and in test [13] was “inactive” throughout. Further, the molecule was called inactive in [3].

As for `c1ccc(CNc2ncnc3c2ncn3C2CCCCO2)cc1` (stereo unspecified), the Potency result in [2], in [14], in test [4], in test [8], in test [12] and in [13] was “inactive” each time. In addition, the outcome in test [3] was inactive. Moreover, the Potency in [5] was 21.7 µM (active); in test [11], 28.3 µM (active).

As for `C=Cc1ccc(OC(C)=O)cc1`, the Potency result in [1], in test [2], in [4], in [8], in test [9] and in test [10] was “inactive” throughout. The Potency result in test [12] and in [13] was “inactive” each time.

On to `CCCCCCCCCCCCCCCCCC(=O)OCC(CC)CCCC` (stereo unspecified), for which the Potency result in test [1], in [2], in [4], in [5], in test [8] and in [9] was “inactive” each time. Moreover, the Potency result in [10] and in test [12] was “inactive” in each case. Besides, the result in [3] was inactive.

On to `CC(=O)N[C@@H](Cc1ccc(O)cc1)C(=O)O`, for which the Potency result in [1], in test [2], in [4], in [7], in test [8] and in test [9] was “inactive” each time. Further, the Potency entry in [10], in [11], in test [12] and in test [13] was “inactive” each time. In addition, the result in test [3] was inactive. In addition, the max activation in test [6] is -1.6%.

For the molecule `Nc1nc2ccc(OC(F)(F)F)cc2s1`, the Potency entry in test [2] and in test [4] was “inactive” in each case. For the same molecule, the molecule was called inactive in [3]. Also, in test [5], the Potency is 13.3 µM (active).

As to `O[C@@H](CNC[C@H](O)[C@H]1CCc2cc(F)ccc2O1)[C@@H]1CCc2cc(F)ccc2O1`, the Potency is 29.8 µM (active) in test [1]; 33.5 µM (active) in test [2]; 33.5 µM (active) in [14]; 0.275 µM (active) in [8]; 2.68 µM (active) in test [12]. In addition, the Potency result in test [5], in [9], in test [10], in [11] and in test [13] was “inactive” in each case.

For `CCOC(=O)Oc1ccc(CCNC(=O)[C@H](CCSC)NC(C)=O)cc1OC(=O)OCC`, the Potency entry in test [2], in test [14], in test [4], in test [5], in test [8] and in test [9] was “inactive” in each case. The Potency entry in test [11] and in [12] was “inactive” in each case. The Potency in test [10] was 17.4 µM (active).

In the case of `CCCC(=O)OC(=O)CCC`, the Potency result in test [2], in test [14], in [4], in test [5], in test [8] and in [9] was “inactive” throughout. For the same molecule, the Potency entry in test [10] and in [12] was “inactive” throughout. Also, the molecule was called inactive in test [3].

Turning to `Cc1ccc2c(c1[N+](=O)[O-])C(=O)c1ccccc1C2=O`, the Potency in test [1] is 3.78 µM (active); in [4], 3 µM (active); in test [5], 1.9 µM (active); in [11] it was 4.93 µM (active); in test [13], 15.6 µM (active). In test [3], the molecule was classed as inactive. Besides, the Potency entry in [8], in test [9], in [10] and in test [12] was “inactive” each time.

With `COC(=O)c1sccc1S(N)(=O)=O`, the Potency result in test [2], in test [14], in test [4], in test [5], in [10] and in test [11] was “inactive” throughout. The Potency entry in [12] was “inactive”. Besides, in test [9], the Potency was 79.6 µM (active).

With `Cc1ccc(N(CCO)CCO)cc1`, the Potency result in test [1], in test [14], in [4], in test [5], in test [8] and in test [12] was “inactive” throughout. The Potency result in test [13] was “inactive”. For the same molecule, the values for the Potency in [9], in test [10] and in test [11] were 17.8 µM (active), 39.9 µM (active) and 31.7 µM (active), respectively.

As to `O=C(O)CNC(=O)c1ccccc1I`, the Potency entry in test [1], in test [2], in [14], in [4], in test [7] and in [8] was “inactive” throughout. The Potency result in [10] and in test [12] was “inactive” each time. Moreover, the max activation in test [6] was 0.066%.

Turning to `O=C(O)CCC(=O)c1ccc(-c2ccccc2)cc1`, the Potency entry in test [1], in test [2], in test [4], in [5], in test [7] and in [8] was “inactive” throughout. Moreover, the Potency entry in test [10], in test [11], in test [12] and in test [13] was “inactive” in each case. Also, the max activation in test [6] was 11.9%.

Consider `O=C(/C=C/c1ccc([N+](=O)[O-])cc1)c1ccccc1`, for which the Potency was 61.3 µM (active) in [1], 1.59 µM (active) in test [9], 11.3 µM (active) in [10] and 5.04 µM (active) in test [11]. In addition, the call in [3] was inactive. Further, in [12], the Potency result is “inactive”.

As to `O=C1[C@@H]2[C@H]3CC[C@H](C3)[C@@H]2C(=O)N1CCCCN1CCN(c2ncccn2)CC1`, the Potency result in [2], in test [4], in [5], in test [9], in test [10] and in [11] was “inactive” in each case. In addition, in test [12], the Potency result was “inactive”. Also, in test [3], the outcome was inactive. The Potency in [8] was 12.3 µM (active).

For `CCN(Cc1cccc(S(=O)(=O)O)c1)c1ccc(C(=C2C=CC(=[N+](CC)Cc3cccc(S(=O)(=O)O)c3)C=C2)c2ccc(O)cc2S(=O)(=O)[O-])cc1`, the Potency in [14] is 18.6 µM (active); in [4], 16.6 µM (active); in [8] it was 19.3 µM (active); in [9], 13.6 µM (active); in test [11], 17.2 µM (active); in test [13], 19.3 µM (active). Also, the molecule was called inactive in test [3]. Besides, in test [12], the Potency result was “inactive”.

Turning to `CC(=O)NCCO`, the Potency result in test [1], in test [2], in test [4], in test [5], in test [8] and in test [9] was “inactive” in each case. The Potency result in [11] and in [12] was “inactive” throughout. For the same molecule, in [3], the molecule was classed as inactive.
